Records with an inconclusive call do not appear. Calls of active or inactive are those of the source. The calls were made as follows: active = hit-call score of the fitted dose curve at least 0.9, where 1 is the maximum; inconclusive = response in the unintended direction; inactive = score below 0.9.

mouse Cholecystokinin, CCK1 Receptor (CCKA), Cckar (gene 12425), sequence (O08786 whole entry, looked up): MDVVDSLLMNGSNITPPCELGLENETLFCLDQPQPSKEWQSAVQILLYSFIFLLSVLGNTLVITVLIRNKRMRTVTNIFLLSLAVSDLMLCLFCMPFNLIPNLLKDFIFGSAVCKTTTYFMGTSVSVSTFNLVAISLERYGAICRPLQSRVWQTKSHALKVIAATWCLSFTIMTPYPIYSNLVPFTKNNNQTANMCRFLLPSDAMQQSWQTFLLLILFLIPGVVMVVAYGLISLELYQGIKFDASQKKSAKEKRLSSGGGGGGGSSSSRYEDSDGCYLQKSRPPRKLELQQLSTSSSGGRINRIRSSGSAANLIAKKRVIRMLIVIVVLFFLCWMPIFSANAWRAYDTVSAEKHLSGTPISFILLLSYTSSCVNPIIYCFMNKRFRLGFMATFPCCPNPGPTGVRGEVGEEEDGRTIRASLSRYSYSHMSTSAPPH
human Vasopressin 1A Receptor (V1A), AVPR1A (gene 552), sequence (P37288 whole entry, looked up): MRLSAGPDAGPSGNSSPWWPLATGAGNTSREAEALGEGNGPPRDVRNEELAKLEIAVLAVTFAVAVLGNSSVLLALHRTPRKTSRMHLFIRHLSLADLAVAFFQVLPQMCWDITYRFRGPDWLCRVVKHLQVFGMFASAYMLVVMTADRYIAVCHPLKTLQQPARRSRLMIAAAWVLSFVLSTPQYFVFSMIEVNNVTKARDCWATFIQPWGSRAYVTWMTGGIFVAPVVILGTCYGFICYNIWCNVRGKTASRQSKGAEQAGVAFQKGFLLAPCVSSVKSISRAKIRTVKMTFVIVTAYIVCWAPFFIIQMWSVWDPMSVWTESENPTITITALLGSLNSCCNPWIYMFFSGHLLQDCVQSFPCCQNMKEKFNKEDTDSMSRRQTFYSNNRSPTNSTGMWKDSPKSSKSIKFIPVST
human Orphanin, Opioid Related Nociceptin Receptor 1 (ORL1), OPRL1 (gene 4987), sequence (P41146 whole entry, looked up): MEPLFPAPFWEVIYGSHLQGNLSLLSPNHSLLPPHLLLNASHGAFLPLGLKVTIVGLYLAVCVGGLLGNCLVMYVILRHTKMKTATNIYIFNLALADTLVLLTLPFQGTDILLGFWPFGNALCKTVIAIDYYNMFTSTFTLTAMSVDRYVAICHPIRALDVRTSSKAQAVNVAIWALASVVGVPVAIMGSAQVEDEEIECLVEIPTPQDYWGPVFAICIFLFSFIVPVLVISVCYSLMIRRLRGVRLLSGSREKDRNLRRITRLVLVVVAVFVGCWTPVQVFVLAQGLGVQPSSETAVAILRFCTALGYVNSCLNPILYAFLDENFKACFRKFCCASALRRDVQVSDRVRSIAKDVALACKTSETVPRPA

The target of one test is human Orphanin, Opioid Related Nociceptin Receptor 1 (ORL1), OPRL1 (gene 4987) (UniProt P41146). The test is described as follows: NVS_GPCR_hORL1: NovaScreen (NVS) G Protein-Coupled Receptor Assay for human Orphanin, Opioid Related Nociceptin Receptor 1 (ORL1) (AID 2283283). Summed up:
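Cell-free binding using HEK293-derived receptor protein: radioligand displacement measured by filter scintillation 1 hour after dosing. Primary testing at 25 uM in duplicate, followed by singleton concentration series up to 50 uM; DMSO served as negative control.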
On to `CCC[CH2][Sn]([Cl])([CH2]CCC)[CH2]CCC`, for which the AC50 was 1.21 µM (active). Take `[Cl-].[Cl-].[Hg+2]`: the half-maximal activity concentration (AC50) is 0.321 µM (active).

With `CCCCCCCCn1sccc1=O`, the AC50 was 14.1 µM (active). Still for that read-out and setting: with `COP(=S)(OC)SCN1C(=O)c2ccccc2C1=O` the figure was 44.4 µM (active). As for `CCCCCOC(=O)c1ccccc1C(=O)OCCCCC`, the call was inactive. Take `O=[N+]([O-])C(Br)(CO)CO`: the AC50 is 5.41 µM (active). As to `O=C(N[C@H](c1ccccc1)[C@@H]1CN2CCC1CC2)c1c(Cl)ccc(C(F)(F)F)c1Cl`, the AC50 is 3.38 µM (active).

Take `N#CC(Br)(Br)C(N)=O`: the AC50 is 41.2 µM (active).

A further test concerns the target human Vasopressin 1A Receptor (V1A), AVPR1A (gene 552) (UniProt P37288). The test is described as follows: NVS_GPCR_hV1A: NovaScreen (NVS) G Protein-Coupled Receptor Assay for human Vasopressin 1A Receptor (V1A) (AID 2283284). Summed up:
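Single-concentration duplicate screen at 25 uM, with concentration-response follow-up (top 50 uM) for actives. The assay measured displacement of a radioligand from human platelet-derived receptor after 1.5 h, detected by filtration and scintillation counting.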
With `CCC[CH2][Sn]([Cl])([CH2]CCC)[CH2]CCC`, the AC50 was 7.85 µM (active). As to `O=[N+]([O-])C(Br)(CO)CO`, the result was inactive. On the same count and under the same terms, with `CC(O)CCO` (stereo unspecified) the entry was “inactive”.

Another test addresses mouse Cholecystokinin, CCK1 Receptor (CCKA), Cckar (gene 12425) (UniProt O08786). Briefly: NVS_GPCR_mCCKAPeripheral: NovaScreen (NVS) G Protein-Coupled Receptor Assay for mouse Cholecystokinin, CCK1 Receptor (CCKA) (AID 2283285). The procedure, abridged: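 Chemicals were first screened in duplicate at 25 uM, with those meeting threshold (e.g., 30% inhibition) retested in singleton concentration series to 50 uM maximum. Binding of radioligand to mouse pancreatic membranes was read after 2 h by filtration and scintillation counting.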
Turning to `CCC[CH2][Sn]([Cl])([CH2]CCC)[CH2]CCC`, the concentration at half-maximal activity (AC50) is 0.228 µM (active). On the same count and under the same terms, with `[Cl-].[Cl-].[Hg+2]` the figure was 18 µM (active); with `CN(C)[C@@H]1C(=O)C(C(N)=O)=C(O)[C@@]2(O)C(=O)C3=C(O)c4c(O)cccc4[C@@](C)(O)[C@H]3C[C@@H]12`, 25 µM (active).

With `CC(C)(C)C(O)(CCc1ccc(Cl)cc1)Cn1cncn1` (stereo unspecified), the call was inactive. The same measure, in the same setting: the same measure for `CCCCCOC(=O)c1ccccc1C(=O)OCCCCC`: “inactive”; for `O=[N+]([O-])c1ccc(Oc2ccc(Cl)cc2Cl)cc1`: “inactive”; for `Cc1cc(N=Nc2ccccc2C)ccc1N`: “inactive”.

The target in the next test is rat Serotonin, 5-Hydroxytryptamine Receptor 1 (5HT1), Non-Selective Binding, Htr1a (gene 24473) (UniProt P19327). The test is described as follows: NVS_GPCR_r5HT1_NonSelective: NovaScreen (NVS) G Protein-Coupled Receptor Assay for rat Serotonin, 5-Hydroxytryptamine Receptor 1 (5HT1), Non-Selective Binding (AID 2283286). How it is done: NVS_GPCR_r5HT1_NonSelective is a biochemical, single-readout assay that uses extracted gene-proteins from Rat cortical membranes in a tissue-based cell-free assay. Measurements were taken 1 hour after chemical dosing in a 48-well plate.NVS_GPCR_r5HT1_NonSelective is one of one assay component(s) measured or calculated from the NVS_GPCR_r5HT1_NonSelective assay. It is designed to make measurements of radioligand binding, a form of binding reporter, as detected with scintillation counting signals by Filter-based radiodetection technology.Data from the assay component NVS_GPCR_r5HT1_NonSelective was analyzed into 1 assay endpoint. This assay endpoint, NVS_GPCR_r5HT1_NonSelective, was analyzed in the positive analysis fitting direction relative to DMSO as the negative control and baseline of activity. Using a type of binding reporter, loss-of-signal activity can be used to understand changes in the binding as they relate to the gene Htr1a. Furthermore, this assay endpoint can be referred to as a primary readout, because the performed assay has only produced 1 assay endpoint. To generalize the intended target to other relatable targets, this assay endpoint is annotated to the gpcr intended target family, where the subfamily is rhodopsin-like receptor.
rat Serotonin, 5-Hydroxytryptamine Receptor 1 (5HT1), Non-Selective Binding, Htr1a (gene 24473), sequence (P19327 whole entry, looked up): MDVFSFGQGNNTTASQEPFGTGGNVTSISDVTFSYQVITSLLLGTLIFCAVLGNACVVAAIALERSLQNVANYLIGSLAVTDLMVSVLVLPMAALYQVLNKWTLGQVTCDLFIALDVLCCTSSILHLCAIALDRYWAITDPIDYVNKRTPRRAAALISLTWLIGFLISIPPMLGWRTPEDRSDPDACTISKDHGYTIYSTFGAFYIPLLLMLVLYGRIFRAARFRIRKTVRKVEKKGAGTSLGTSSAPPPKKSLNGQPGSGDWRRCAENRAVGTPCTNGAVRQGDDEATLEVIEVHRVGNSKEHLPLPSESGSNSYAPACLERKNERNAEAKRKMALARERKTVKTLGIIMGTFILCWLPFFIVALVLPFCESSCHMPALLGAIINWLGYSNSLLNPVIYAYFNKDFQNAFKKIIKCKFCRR
Binding assays used specific radioligands (tritiated, iodinated) with non-radioactive competitive displacement ligands in agonist or antagonist protocols (as indicated) and various reference compounds and inhibitors to titrate specific binding to receptors and transporters. Most enzyme assays (CYPs, kinases, phosphatases, proteases, HDACs) used recombinant protein and specific substrates (fluorescence mostly, some colorimetric and radioactive) and inhibitors, followed by a biochemical separation of substrate and product. All assays for the biochemical HTS were initially run in duplicate at a single concentration (10 uM for CYP450 assays and 25 uM for all others). Assay-chemical combinations meeting a pre-defined threshold (e.g., 30% inhibition and other criteria defined below) were then run in singleton concentration-response format with maximum concentration of 20 uM for CYPs and 50 uM for all others. Each assay was run with positive and negative controls, and concurrent controls on every plate. The follow-up (secondary) screen tested active chemical-pairs in concentration series, as well as a few additional assays not tested in the primary screen, some selected negative inactives, and several cases re-run in the concentration series for confirmatory purposes.
For `CCC[CH2][Sn]([Cl])([CH2]CCC)[CH2]CCC`, the AC50 was 17.2 µM (active). For `CCOC(=O)[C@]1(c2ccccc2)Oc2ccccc2[C@@H]1N`, the AC50 is 1.08 µM (active). As for `COP(=S)(OC)SCN1C(=O)c2ccccc2C1=O`, the compound was called inactive.

As to `O=[N+]([O-])C(Br)(CO)CO`, the AC50 is 32.8 µM (active). As for `O=C(N[C@H](c1ccccc1)[C@@H]1CN2CCC1CC2)c1c(Cl)ccc(C(F)(F)F)c1Cl`, the call was inactive. On the same count and under the same terms, with `Cc1ccc(N=C=O)cc1N=C=O` the entry was “inactive”.

The test system of the next test is rabbit Platelet Activating Factor Receptor (PAF), gene 100354046. The test is described as follows: NVS_GPCR_rabPAF: NovaScreen (NVS) G Protein-Coupled Receptor Assay for rabbit Platelet Activating Factor Receptor (PAF) (AID 2283287). Summed up: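 Rabbit platelet membrane preparation; radioligand displacement read by filter-based scintillation counting 1 h after dosing, loss of signal versus DMSO. Primary screen in duplicate at 25 uM, actives followed up in concentration series.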
For the compound `CCC[CH2][Sn]([Cl])([CH2]CCC)[CH2]CCC`, the half-maximal activity concentration (AC50) was 5.79 µM (active). The same measure, in the same setting: the same measure for `[Cl-].[Cl-].[Hg+2]`: 36.7 µM (active); for `CCOC(=O)[C@]1(c2ccccc2)Oc2ccccc2[C@@H]1N`: 7.6 µM (active). As for `CC(C)(C)C(O)(CCc1ccc(Cl)cc1)Cn1cncn1` (stereo unspecified), the AC50 is 16.7 µM (active). `Oc1ccccc1Cl`: the result was inactive. For the compound `CC(C)N(Cc1ccccc1)C(=O)C(C)(C)C`, the AC50 was 13.1 µM (active).

Take `COP(=S)(OC)SCN1C(=O)c2ccccc2C1=O`: the AC50 is 14.9 µM (active).

For the origin of these results see PubChem BioAssay (EPA / NIEHS).
